Rows were chosen to be rich in hits. Some 0.93% of all compounds tested hit in one or more screens of this group.
CIT2-GFP yeast: modulators of TOR pathway CIT2-GFP in S. cerevisiae; 320,000 compounds, 0.065% hits; GFP response vs DMSO, % at 10 µM; S. cerevisiae CIT2-GFP strain, flow cytometry, 3 h; 100 means same as DMSO wells;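 active = GFP response relative to DMSO above a set limit, near the screen mean plus 3 SD, cut at about 150% in these data; inconclusive = Fewer than 70 cells measured for a yeast strain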;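 also: ratio of well median GFP fluorescence to mean of DMSO wells on the plate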
MEP2-GFP yeast: modulators of TOR pathway MEP2-GFP in S. cerevisiae; AID 2016; 330,000 compounds, 0.51% hits; GFP response vs DMSO, % at 10 µM; S. cerevisiae MEP2-GFP strain, flow cytometry GFP, 3 h; 100% = DMSO control level;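 active = GFP response versus DMSO above a set limit, roughly screen mean plus 3 SD, cut at about 180% in these data; inconclusive = fewer than 70 cells counted for a yeast strain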;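 also: median GFP fluorescence of the barcode-gated MEP2-GFP cells per well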
LAP4 TOR yeast: modulators of TOR pathway LAP4-GFP in S. cerevisiae | GFP response vs DMSO, % at 10 µM | S. cerevisiae LAP4-GFP multiplex, flow cytometry GFP, 3 h; median GFP as percent of DMSO wells | 320,000 compounds, 0.34% hits;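 active = GFP response vs DMSO above a set limit, about the screen mean plus 3 SD, cut at about 150% in these data; inconclusive = under 70 cell events counted for the yeast strain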
AGP1 TOR yeast: alters AGP1-GFP fluorescence in TOR pathway yeast screen; S. cerevisiae AGP1-GFP multiplex flow cytometry, 3 h; GFP as percent of DMSO wells; GFP response vs DMSO, % at 10 µM; 320,000 compounds, 0.02% hits; AID 2066;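 active = GFP response relative to DMSO above a set limit, near screen average plus 3 SD, cut at about 150% in these data; inconclusive = fewer than 70 cells counted for the yeast strain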;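 also: median GFP channel fluorescence of the gated AGP1 strain per well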
RPL19A-GFP yeast: yeast TOR pathway RPL19A-GFP modulation; S. cerevisiae RPL19A-GFP strain, flow cytometry, 3 h; stronger effect = lower value; percent response vs DMSO, % at 10 µM; 330,000 compounds, 0.3% hits;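 active = percent response vs DMSO below 50%; inconclusive = fewer than 70 events counted for the yeast strain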;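 also: median channel GFP fluorescence of the barcoded RPL19A-GFP strain; ratio of sample median GFP to plate DMSO average so 100% = DMSO; lower means less RPL19A-GFP as with rapamycin TOR inhibition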
* marks the source's active call; other numbers are inactive results; ? = inconclusive; / = no result given; [ ] = another dose, or the depositor's remark.

SMILES	CIT2-GFP yeast	MEP2-GFP yeast	LAP4 TOR yeast	AGP1 TOR yeast	RPL19A-GFP yeast
CC(C)Oc1ccccc1C1Nc2ccccc2C(=O)N1c1ccc2c(c1)OCCO2 (stereo unspecified)	?	210.1*[may fluoresce violet]	80.3	/	51.7
N#Cc1c(N)nc2c(c1-c1ccncc1)CCCCC2	?	817.5*[may fluoresce violet]	80.2	?	53.9
CCOC(=O)C1CCCN(C(=O)c2ccc(-c3ccc([N+](=O)[O-])cc3)o2)C1 (stereo unspecified)	69.9	79.0	168.6*	83.7	95.7
COc1ccccc1CNc1nc(S(=O)(=O)c2ccccc2)c(Cl)s1	100.1	192.3*	113.1	100.2	103.4
COc1ccc(CN(C)C(=O)C23CC4CC(CC(C4)C2)C3)c(OC)c1	?	?	?	?	47.1*[may fluoresce violet]
CCc1cccc(NC(=O)c2ccc(Cn3c(=O)[nH]c4ccsc4c3=O)cc2)c1	98.8	103.0	100.3	98.3	101.4
CCc1nnc(NC(=O)CSc2nnc(CNc3cccc(Cl)c3)n2CC)s1	104.3	97.5	96.0	102.0	98.4
C[C@@H](C(=O)Nc1nc2ccc(F)cc2s1)N1C(=O)C2CC=CCC2C1=O (stereo partly specified)	138.7	612.4*	188.9*	155.6*	65.1
CCOC(=O)c1cnc(-c2ccccc2)[nH]c1=O	103.9	96.5	94.7	96.4	100.6
CC(=O)CCn1cc([N+](=O)[O-])nc1C	109.6	107.6	116.2	116.7	109.6
Cc1ccc(C(C[N+](=O)[O-])n2nc(C)cc2C)cc1 (stereo unspecified)	82.9	102.5	205.8*	95.5	82.8
Cn1cnc2cc(OC(=O)c3ccccc3)ccc21	88.4	97.5	104.2	91.6	94.8
COc1ccc(CN2CCN(c3ncccn3)CC2)c(C)c1C	137.9	188.7*	135.2	109.8	89.0
NS(=O)(=O)c1ccc(N2N=C(c3ccc(Br)cc3)CC2c2ccc(F)cc2)cc1 (stereo unspecified)	?	169.3	62.6	?	37.3*[may fluoresce violet]
C=CCOc1ccc(/C(O)=C2/C(=O)C(=O)N(CCCN3CCOCC3)C2c2ccc(OC)cc2)cc1 (stereo unspecified)	98.8	100.4	98.7	99.6	96.9
COc1ccc(-c2nn(-c3ccccc3)cc2C(=O)NC(=S)NNC(=O)c2ccncc2)cc1	106.6	112.5	150.4*	100.7	103.5
Cc1ccc(CN(C(=O)c2cc(=O)c3cc(Cl)c(C)cc3o2)C2CCS(=O)(=O)C2)cc1 (stereo unspecified)	88.0	95.7	100.4	91.6	97.7
Cc1ccc(S(=O)(=O)n2ccc(-c3cccc(OCc4c(F)cccc4Cl)c3)n2)cc1	?	330.9*[may fluoresce violet]	103.5	/	74.0
Cc1cc(C)c2sc(NC(=O)C3=COCCO3)nc2c1	84.4	102.6	165.5*	92.5	88.8
CCCCN(C(=O)Cn1nnc2ccccc21)C(C(=O)NCCOC)c1ccccc1 (stereo unspecified)	107.4	104.7	100.7	99.1	97.6
COc1cc(NC(=O)CN2CCN(C(=O)C3CCCO3)CC2)c(OC)cc1Cl (stereo unspecified)	95.5	97.5	93.7	93.8	99.5
COc1cc(OC)cc(C(=O)Nn2cnnc2)c1	?	642.4*[may fluoresce violet]	111.2	17.9	59.2
CCN(CC)c1ccc(/C=C/C(=O)C2C(=O)C=C(C)OC2=O)cc1 (stereo unspecified)	?	462.3*[may fluoresce violet]	428.8*[may fluoresce violet]	68.4	138.3
Cc1nn(-c2ccccc2)c(C)c1C1C(C#N)=C(N)Oc2n[nH]c(C)c21 (stereo unspecified)	?	317.4*[may fluoresce violet]	112.9	31.1	42.8*[may fluoresce violet]
N/C(=N\OC(=O)c1ccc2ccccc2c1)c1ccccc1Cl	160.4*	96.4	122.6	65.0	89.5
SMILES	CIT2-GFP yeast	MEP2-GFP yeast	LAP4 TOR yeast	AGP1 TOR yeast	RPL19A-GFP yeast
CC12CC3CC(C)(C1)CC(C(=O)NC1=NCCS1)(C3)C2	92.6	88.4	94.6	85.5	88.1
CC[n+]1c(/C=C/Nc2ccccc2)oc2ccc(OC)cc21	100.6	106.4	103.1	108.2	97.3
Cc1ccc(OC2CCN(C(=O)C3CCC(=O)N(C4CC4)C3)CC2)cc1 (stereo unspecified)	86.9	77.4	79.5	92.4	92.9
Clc1ccc(Nc2ncnc3ccc(Br)cc23)cc1	76.0	88.6	165.6*	79.9	91.5
CCC(C)NC(=O)Nc1ccc2c(c1)N(C)C(=O)c1ccccc1S2 (stereo unspecified)	?	187.8*[may fluoresce violet]	91.1	?	60.6
O=c1c2c([N+](=O)[O-])cc([N+](=O)[O-])cc2sn1Cc1ccccc1	99.0	99.8	107.4	100.7	98.7
CN1CCN(S(=O)(=O)c2cccc(C(=O)Nc3nccs3)c2)CC1	110.2	99.2	106.6	108.9	95.0
CC1CCCC(n2cnc3cc(C(=O)O)ccc32)C1C (stereo unspecified)	74.4	93.4	86.4	94.5	96.8
CCN(CC)S(=O)(=O)c1ccc(N2CCN(C)CC2)c(NC(=O)c2cc(=O)c3ccccc3o2)c1	?	?	?	?	38.5*[may fluoresce violet]
Nc1[nH]nc2nc3ccccc3cc12	92.9	100.4	101.3	96.1	94.5
Cc1nc(C)n(CC(C)C(=O)N2CCN(S(=O)(=O)c3ccccc3)CC2)n1 (stereo unspecified)	?	?	?	?	40.0*[may fluoresce violet]
O=C(Cc1nnc(NC(=O)Nc2ccc(Cl)cc2)s1)NCc1ccccc1	102.2	104.5	95.7	94.1	98.3
CCCCCc1ccc(C(=O)CCCC)c(=S)[nH]1	105.7	107.7	112.2	100.5	98.3
CC1=C/C(=C/N(C)C)C(=O)O1	?	?	129.8	?	19.2*[may fluoresce violet]
Cc1ccc(S(=O)(=O)Oc2ccc(/C=C(/NC(=O)c3ccccc3)C(=O)NCC(=O)O)cc2)cc1	105.5	100.3	96.8	106.2	102.3
Cc1ccccc1OCc1nc2ccccc2n1C	99.5	90.9	110.2	94.3	97.8
Cc1ccc(CNC(=O)c2cn(C3CCCCC3)c(=O)c3c2c2ccccc2n3C)o1	103.0	101.5	98.3	100.5	99.2
COc1ccc(CNC(=O)CCC(=O)Nc2nnc(C(F)(F)F)s2)cc1	160.7*[may fluoresce green]	103.1	104.1	119.3	95.1
COCCNC(=O)CCn1c(=O)oc2ccccc21	?	498.8*[may fluoresce violet]	104.4	?	49.7*[may fluoresce violet]
O=C(NNc1ccccc1[N+](=O)[O-])Nc1ccc(Cl)c(Cl)c1	94.7	89.7	86.3	95.5	98.5
CN1CCc2nc(SCC(=O)Nc3ccc(Cl)cc3)c(C#N)cc2C1	114.5	105.6	101.3	103.2	102.2
O=[N+]([O-])c1cc([N+](=O)[O-])c2cccnc2c1Oc1ccccc1O	86.9	88.6	149.6	94.3	87.5
O=C(Nc1ccc2oc(-c3cccnc3)nc2c1)c1ccco1	88.2	88.8	201.6*	69.6	57.4
O=C(Oc1ccccc1N1C(=O)C2CCCCC2C1=O)c1ccccc1 (stereo unspecified)	110.7	106.0	83.8	105.0	103.1
Cc1ccccc1NC(=O)COC(=O)c1cc(=O)c2ccccc2o1	159.4*	151.2	116.7	103.1	115.2
Cc1ccc(-c2nnc(NC(=O)c3ccc([N+](=O)[O-])o3)o2)c(C)c1	90.6	122.4	150.4*	79.0	99.2
CCOc1ccc(N(CC(=O)OC)S(=O)(=O)c2ccc(OC)c(OC)c2)cc1	?	205.4*[may fluoresce violet]	80.3	/	55.5
Cc1ccc2nc(NCc3ccc(F)cc3)c3nncn3c2c1	92.3	152.3	111.5	90.0	31.6*
